From PubChem BioAssay (NCATS)
Inconclusive results are not listed. A number with no mark means an inactive call. Active and inactive are the calls of the source. The call rests on the fitted dose curve; in most records, active means well fitted inhibition curve with a large enough effect; inconclusive means small, poorly fitted or top-dose-only effect; inactive means no such curve, though single readings can be large or run the other way. Non-standard residues stand in square brackets, D forms with d. Residues, ends and D or L forms follow the SMILES beside them. *: point of attachment. Sta = CC(C)C[C@H](N)[C@@H](O)CC(=O)O; Isovaleryl = CC(C)CC(=O)*

Experiment: BET inhibitor-based combinations targeting novel dependencies in MECOM-rearranged (r) AML: OCI-AML3 cell line (AID 2202232); further: nearly all actives have a fitted effect of over 35% in size
Conditions: CellTiter-Glo luminescence, 48 h; Potency: OCI-AML3 viability; series mostly up to 46 µM; viability (% of control): at the top concentration
Excerpt: Ecotropic viral insertion site 1 (EVI1) is located on chromosome 3q26.2 as part of the MECOM (MDS and EVI1 complex) locus. Under normal hematopoiesis, EVI1 is a regulator of hematopoietic stem cell maintenance and self-renewal and EVI1 levels decrease as the cells differentiate. In approximately 5-10% of de novo acute myeloid leukemia (AML) EVI1 is aberrantly expressed, including Chromosomal inv(3)(q21;q26.2) or t(3;3)(q21;q26.2) alterations (MECOM-r) that account for about 50% of AML with EVI1 overexpression 31. AMLs with high levels of EVI1 have a poor prognosis and an overall survival time averaging between 10-14 months. EVI1 overexpression confers resistance in leukemia cells, highlighting the need to develop new targeted therapies for EVI1 overexpressing AMLs.
Here, we performed an unbiased chemical drug screening by evaluating the single agent activity of a collection of 2,480 oncology-focused, approved and investigational drugs (NCATS Mechanism Interrogation Plates, MIPE v5.0) against a panel of seven AML cell lines. These included four MECOM-r cell-lines (AML-191, AML-194, UCSD-AML1 and HNT-34) and three non-MECOM-r AMLs (MV4-11, OCI-AML3 and SET-2). Exploiting the mechanistic redundancy built in the library, we identified target-level sensitivities in MECOM-r AML cells and relative activity as compared to other AML subtypes.
A collection of 2480 mechanistically annotated dugs (MIPE v5.0) was used to screen four 3q26.2 rearranged AML cell lines and three non-3q26.2 rearranged AML cell lines. This library purposely exploits redundancy by including multiple inhibitors of key onco-targets, while simultaneously encompassing mechanistic diversity, targeting more than 800 distinct mechanisms of action. Briefly, cells were seeded in 5 uL of growth media using a Multidrop Combi dispenser into 1536 well white polystyrene tissue culture treated plates (Corning) at a density of 500cells/well. For each cell-line, for each of the 2480 drugs in MIPE v5.0 library, an 11-point dose curve was generated via a 1536 pin-tool. Plates were incubated for 48 hr at standard incubator conditions, covered by a stainless steel gasketed lid to prevent evaporation. Cell viability was determined by luminescence based, Cell Titer Glo assay (Promega). In detail, 3 uL of Cell Titer Glo were added to each well and plates were incubated at room temperature for 15 min with a stainless-steel lid in place. Luminescence readings were taken using a Viewlux (PerkinElmer) with a 2 s exposure time per plate. Compound dose-response curves were normalized to DMSO and empty well controls on each plate. Quantitative drug activity data from dose-response curves was determined utilizing area Under the Curve (AUC) and Z-transformed AUC (Z-AUC, a mean-centering transformation applied to each individual cell-line screened).
Potency means the concentration at half of the fitted maximal effect.

Compound | viability (% of control) | Potency
Nc1cccc2c1C(=O)N(C1CCC(=O)NC1=O)C2=O (stereo not given) | 114% | –
Cn1cc(C2=C(c3c4n(c5ccccc35)CCC(CN)C4)C(=O)NC2=O)c2ccccc21 (stereo not given) | 88.4% [at 8.46 µM] | –
C[C@@]1(c2cc(-c3cncnc3)c(F)cc2F)CCSC(N)=N1 | 106% | –
COc1cc2c(cc1OC)CN(CCc1ccc(NC(=O)c3cccc4c(=O)c5cccc(OC)c5[nH]c34)cc1)CC2 | 103% | –
COc1cc(Nc2ncc(F)c(Nc3ccc4c(n3)NC(=O)C(C)(C)O4)n2)cc(OC)c1OC | – | 9.34 µM (active)
Cc1sc2c(c1C)C(c1ccc(Cl)cc1)=N[C@@H](CC(=O)Nc1ccc(OCCOCCOCCOCCNc3cccc4c3C(=O)N(C3CCC(=O)NC3=O)C4=O)cc1)c1nnc(C)n1-2 (stereo not given in full) | – | 0.0332 µM (active)
CC1=C(C)C(=O)C(C(CCCCCC(=O)O)c2ccccc2)=C(C)C1=O (stereo not given) | 109% | –
CN[C@@H](C)[C@H]1[C@H](O)C[C@@]2(C)[C@@H]3CC[C@H]4C(C)(C)[C@@H](NC)CC[C@@]45C[C@@]35CC[C@]12C | 106% [at 8.46 µM] | –
COc1cccc(OC)c1-c1cc(C(=O)NC2(C(=O)O)C3CC4CC(C3)CC2C4)nn1-c1ccnc2cc(Cl)ccc12 (stereo not given) | 124% | –
NC(=O)c1ncn([C@@H]2O[C@H](CO)[C@@H](O)[C@H]2O)c1N | 120% | –
CC(C)CC(=O)N[C@H](C(=O)N[C@H](C(=O)N[C@@H](CC(C)C)[C@@H](O)CC(=O)N[C@@H](C)C(=O)N[C@@H](CC(C)C)[C@@H](O)CC(=O)O)C(C)C)C(C)C (Isovaleryl-VV[Sta]A[Sta]-OH) | 105% | –
CC(N)C12CC3CC(CC(C3)C1)C2 (stereo not given) | 80.4% | –
Cc1noc(-c2ccc(CSCCC(=O)O)cc2)c1NC(=O)OC(C)c1ccccc1Cl (stereo not given) | 119% | –
CCN(CCO)CCCC(C)Nc1ccnc2cc(Cl)ccc12 (stereo not given) | 48.6% [at 5.12 µM] | –
C=CC(=O)Nc1cccc(Oc2nc(Nc3ccc(N4CCN(C)CC4)cc3)ncc2Cl)c1 | – | 7.42 µM (active)
C=CC(=O)Nc1cc(Nc2nccc(-c3cn(C)c4ccccc34)n2)c(OC)cc1N(C)CCN(C)C | – | 3.72 µM (active)
NC(=O)c1cccnc1 | 120% | –
C1=C/COCc2cc(ccc2OCCN2CCCC2)Nc2nccc(n2)-c2cccc(c2)COC/1 | – | 3.32 µM (active)
Oc1ccc(C2CCN(c3ccnc4ccccc34)CC2)cc1O | – | 13.2 µM (active)
CCN(CC)CCNC(=O)c1c(C)[nH]c(/C=C2\C(=O)Nc3ccc(F)cc32)c1C | – | 5.9 µM (active)

Compound | viability (% of control) | Potency
c1cc(N[C@@H]2CCNC2)nc(-c2cnc3ccc(-c4cn[nH]c4)cn23)c1 | – | 8.33 µM (active)
CC(C)(C)NC(=O)Nc1cccc(Nc2ncc(F)c(NC(C)(C)CO)n2)c1 | – | 3.72 µM (active)
N#CN1CCC[C@@H](n2nc(-c3ccc(Oc4ccc(F)cc4F)cc3)c(C(N)=O)c2N)C1 | – | 10.5 µM (active)
COc1cc2c(Nc3ccc(NC(=O)c4ccccc4)cc3)ncnc2cc1OCCCN1CCOCC1 | – | 18.6 µM (active)
CCC(C)(C)c1ccc(CC(C)CN2C[C@@H](C)O[C@@H](C)C2)cc1 (stereo not given in full) | 79% | –
COC(=O)C1=C(C)NC(C)=C(C(=O)OCCCN2CCC(c3ccccc3)(c3ccccc3)CC2)C1c1cccc([N+](=O)[O-])c1 (stereo not given) | – | 29.5 µM (active)
NS(=O)(=O)OC[C@@H]1C[C@@H](n2ccc3c(N[C@H]4CCc5ccccc54)ncnc32)C[C@@H]1O | – | 0.372 µM (active)
CC(C)[C@H](CO)Nc1nc(Nc2ccc(C(=O)O)c(Cl)c2)c2ncn(C(C)C)c2n1 | 95.1% | –
Cn1c(=O)c(F)c(Nc2ccc(I)cc2F)c2c(=O)n(C[C@@H](O)CO)cnc21 | – | 0.0059 µM (active)
O=C(O)C(O)Cc1ccc(O)c(O)c1 (stereo not given) | 116% [at 92.2 µM] | –
CCCc1c(OCCCOc2ccc(OCC(=O)O)cc2)ccc(C(C)=O)c1O | 110% | –
Cc1ncc(-c2ccnc(Nc3ccc(S(C)(=O)=O)cc3)n2)n1C(C)C | – | 2.35 µM (active)
Cc1cccc(-c2[nH]c(C(C)(C)C)nc2-c2ccc3nccnc3c2)n1 | 46.1% | –
NCC(=O)Nc1ccc(-n2nc(C(F)(F)F)cc2-c2ccc3c(ccc4ccccc43)c2)cc1 | – | 18.6 µM (active)
O=C(NOCC(O)CO)c1cc(Br)c(F)c(F)c1Nc1ccc(I)cc1F (stereo not given) | – | 0.0166 µM (active)
CNC[C@H](O)c1ccc(O)c(O)c1 | 87.6% | –
Cn1c(=O)n(-c2ccc(C(C)(C)C#N)cc2)c2c3cc(-c4cnc5ccccc5c4)ccc3ncc21 | – | 0.241 µM (active)
N[C@@H]1CONC1=O | 99.8% | –
CN(C)CC/C=C1/c2ccccc2COc2ccc(CC(=O)O)cc21 | 111% | –
O=c1cc(-c2ccccc2)oc2cc(O)c(O)c(O)c12 | – | 7.42 µM (active)
